# PubChem BioAssay (NCI)
# The panel holds about 83,000 compounds, 20% with a hit somewhere; the sample as a whole holds those more often.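 Negative percent growth values reflect cell death: -40 means 40% of the cells present at the start died, and -100 means all died.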 Values without a mark were called inactive. Active and inactive are the calls of the source. The calls were made as follows: active = growth percent below 10; inactive = the rest.
# How the values were obtained:
# Assay in all cases: NCI-60 one-dose screen, 48 h (100 = growth as untreated, 0 = no growth, -100 = all killed)
# Conditions in all cases: 10 µM unless noted
# SR leukemia = system: SR leukemia
# RPMI-8226 leukemia = system: RPMI-8226 leukemia
# OVCAR-8 ovarian = system: OVCAR-8 ovarian
# OVCAR-5 ovarian = system: OVCAR-5 ovarian
# OVCAR-4 ovarian = system: OVCAR-4 ovarian
# SK-OV-3 ovarian = system: SK-OV-3 ovarian
# IGROV1 ovarian = system: IGROV1 ovarian
# OVCAR-3 ovarian = system: OVCAR-3 ovarian
# HS 578T breast = system: HS 578T breast
# NCI/ADR-RES ovarian = system: NCI/ADR-RES ovarian
# T-47D breast = system: T-47D breast
# BT-549 breast = system: BT-549 breast
# MDA-MB-435 melanoma = system: MDA-MB-435 melanoma
# SW-620 colon = system: SW-620 colon
# MCF7 breast = system: MCF7 breast
# HCT-116 colon = system: HCT-116 colon
# HCC-2998 colon = system: HCC-2998 colon
# KM12 colon = system: KM12 colon
SMILES,growth (SR leukemia),growth (RPMI-8226 leukemia),growth (OVCAR-8 ovarian),growth (OVCAR-5 ovarian),growth (OVCAR-4 ovarian),growth (SK-OV-3 ovarian),growth (IGROV1 ovarian),growth (OVCAR-3 ovarian),growth (HS 578T breast),growth (NCI/ADR-RES ovarian),growth (T-47D breast),growth (BT-549 breast),growth (MDA-MB-435 melanoma),growth (SW-620 colon),growth (MCF7 breast),growth (HCT-116 colon),growth (HCC-2998 colon),growth (KM12 colon)
Cc1c(-c2ccc(O)cc2)n(Cc2ccc(OCCN3CCCCCC3)cc2)c2ccc(O)cc12,1.53% (active),57.5%,84.7%,87.9%,78.1%,81.3%,85.7%,85.1%,68.4%,85.7%,58.4%,84%,79.6%,66.3%,11.6%,59.1%,114%,73.4%
COc1ccc(C/C(C)=C(\c2ccc(Cl)cc2)c2ccc(OCCN3CCCCC3)cc2)cc1,80.6%,90.6%,94.9%,81.4%,102%,103%,99.9%,114%,86.8%,108%,75.1%,96.7%,102%,88.4%,81.7%,100%,98.5%,104%
N=C(N)c1ccc(-c2ccc(-c3ccc(Cl)cc3Cl)s2)cc1,4.31% (active),-24.4% (active),-21.3% (active),38.6%,-16.2% (active),88%,-37.5% (active),-16.4% (active),71.6%,77.5%,47.2%,100%,-2.28% (active),-52.1% (active),-65.4% (active),-60.1% (active),-65.9% (active),-87.3% (active)
O=C(c1ccccc1)c1ccc(C2CCCCC2)cc1,107%,95.6%,97.8%,95.4%,95.2%,91.6%,100%,98.7%,103%,99.7%,85.7%,115%,99.8%,93.4%,95.7%,83.8%,107%,103%
Cn1ccc(=O)c(C(=O)Nc2nsc3ccc([N+](=O)[O-])cc23)c1,55.9%,61.6%,59.3%,84%,53.4%,30.8%,27.3%,75.6%,54.7%,68%,74.6%,69.8%,75.6%,56.5%,34.7%,56.2%,87%,65.3%
Clc1cccc(Nc2ncnc3ccc(-c4cnc5[nH]ccc5c4)cc23)c1,60%,60%,68.2%,78.7%,85%,71.1%,25.1%,64.6%,81.4%,77%,28.3%,77.4%,88.3%,107%,48.3%,75.1%,95%,72.6%
O=C(/C=C/c1ccccc1)Nc1ncc(Cc2ccccc2Cl)s1,17.9%,25.4%,39.5%,44%,70.2%,44.4%,31.5%,-24.2% (active),28.2%,9.49% (active),21.1%,55.2%,-44.4% (active),31.4%,18.9%,16%,35.4%,14%
CCSc1nc2scc(C)c2c(=O)[nH]1,101%,101%,99.3%,99.8%,96.7%,98.5%,102%,107%,95.5%,102%,101%,96.8%,105%,104%,96.3%,101%,106%,103%
COC12C=C/C(=C(/C(=O)OCc3ccncn3)C(=O)CCCCCCCCC3(OC)C=C/C(=C(/C(=O)OCc4ccncn4)C(=O)CCCCCCCC1)O3)O2,-15.6% (active),-22.3% (active),17.2%,-2.72% (active),12.2%,52.8%,-27.1% (active),-52.4% (active),38%,7.59% (active),25.3%,-27.1% (active),-34.4% (active),12.9%,5.92% (active),-50.9% (active),-85.1% (active),-75.9% (active)
CCOc1nc(-c2ccccc2)cc2c(O)c(C(=O)N/N=C/c3ccccc3)[nH]c(=O)c12,95.2%,97.6%,106%,111%,119%,109%,36%,103%,104%,104%,110%,167%,123%,100%,101%,111%,8.59% (active),109%
O=S(=O)(Nc1cc(Cl)ccc1Cl)c1ccc(-c2cnc(C3CC3)o2)cc1,16.5%,31%,56.2%,72.1%,52.5%,52%,39.3%,5.34% (active),-2.43% (active),26%,28.7%,40.5%,-12% (active),21%,12.9%,21.5%,67.4%,24%
Cc1cc(C)c2c(c1)N(C)c1ncnc(-n3cnc4cc(C)ccc43)c1CC2C (stereo unspecified),4.51% (active),9.87% (active),17.1%,76.6%,61.5%,3.2% (active),44.7%,8.19% (active),25.1%,14.6%,28.8%,29.8%,8.39% (active),21.4%,17.1%,11.1%,52.1%,22.7%
O=S(=O)(NCCNc1nccc(-c2c(-c3ccc(F)c(O)c3)nc3sccn23)n1)c1ccc(O)cc1,38.4%,17.9%,32.8%,104%,34.1%,53.7%,36.1%,57.4%,64.1%,39.6%,6.97% (active),55.1%,9.31% (active),67.1%,27.6%,30.4%,76.5%,13.9%
O=c1c2ccccc2n2cnc3ccc(Cl)c1c32,44.9%,98.6%,78.1%,81.6%,82.6%,69.8%,55.5%,85.2%,84.8%,86.7%,54.4%,75.4%,90.5%,79.2%,75%,65.7%,103%,84.3%
Cc1cc(S(=O)(=O)/N=C(\N)n2nc(C)c(C)c2C)c(SCc2ccccc2)cc1Cl,65.8%,26.5%,72.8%,90%,63.3%,106%,-20.8% (active),81%,77.4%,57.4%,53%,112%,27%,75.4%,70.8%,62%,56.9%,81.7%
O=CN1N=C(c2cccc(Nc3ccnc4cc(Cl)ccc34)c2)CC1c1ccccc1 (stereo unspecified),9.69% (active),27.7%,38%,36.3%,41.2%,8.25% (active),28.9%,-12.9% (active),1.24% (active),3.37% (active),45.5%,35.7%,-34.4% (active),34.2%,19.3%,7.26% (active),12.4%,19.7%
Cc1cc(C(=O)O)c(C)n1-c1cccc(C(=O)O)c1,62.6%,107%,73.4%,66.4%,91.4%,105%,56.9%,121%,92.5%,72.1%,84.1%,83.3%,100%,44.6%,61.2%,35.3%,101%,97.8%
